In PubChem BioAssay (Tox21):
Where “and” joins values, the source holds several entries; their conditions need not be identical. Identical values can stand only once. Inconclusive results are not listed. Entries that show only a call come without a potency. Some compounds were tested as several samples or in several runs, with calls that do not always agree. Calls of active or inactive are those of the source. Unless noted, calls come from the whole dose curve; as a rule, active = well fitted cell-killing curve with a large enough effect in the repeat runs; inconclusive = weak or mixed curves, or effect the other way; inactive = no such curve, though single readings can be large or run the other way.

Target: Vitamin D3 receptor (Homo sapiens) (UniProt P11473)
Sequence (P11473 whole entry, looked up): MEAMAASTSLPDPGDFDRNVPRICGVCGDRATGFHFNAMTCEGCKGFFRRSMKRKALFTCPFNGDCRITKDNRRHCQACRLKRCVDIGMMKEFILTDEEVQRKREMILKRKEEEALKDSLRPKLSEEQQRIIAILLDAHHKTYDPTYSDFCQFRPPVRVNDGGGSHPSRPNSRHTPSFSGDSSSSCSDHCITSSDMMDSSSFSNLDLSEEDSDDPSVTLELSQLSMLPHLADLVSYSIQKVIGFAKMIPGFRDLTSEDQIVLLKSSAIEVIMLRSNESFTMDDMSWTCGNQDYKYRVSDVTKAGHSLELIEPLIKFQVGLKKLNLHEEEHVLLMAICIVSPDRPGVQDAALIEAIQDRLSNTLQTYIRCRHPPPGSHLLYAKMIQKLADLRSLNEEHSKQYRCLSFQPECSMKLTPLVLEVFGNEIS
Test: qHTS assay to identify small molecule agonists of the vitamin D receptor (VDR) signaling pathway (AID 743222; calls by dose curve)
Settings: HEK293T VDR-UAS-bla, beta-lactamase FRET ratio, 16 h; series mostly up to 63.5 µM
Outline: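 VDR-bla cells were plated 4 h at 37C/5% CO2, then exposed to compounds in DMSO for 16 h. After LiveBLAzer B/G FRET substrate addition and 2 h at room temperature, beta-lactamase reporter fluorescence was read.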

Structure (SMILES)	outcome
OC(CCl)CCl	inactive
CN(C)CCC=C1c2ccccc2CCc2ccccc21	inactive
NC=O	inactive
O=CCc1ccccc1	inactive
CCCCOCCOCCOCCO	inactive
O=P(O)(O)O	inactive
CCCCNS(=O)(=O)c1ccccc1	inactive
Cc1ccc(C)c(O)c1C	inactive
Cc1cccc(C(=O)O)c1	inactive
Nc1ncn([C@@H]2O[C@H](CO)[C@@H](O)[C@H]2O)c(=O)n1	inactive
c1ccncc1	inactive
Nc1ncnc2nc[nH]c12	inactive
Cc1c(C(N)=O)cc([N+](=O)[O-])cc1[N+](=O)[O-]	inactive
CC(C)OC=O	inactive
CC(C)OC(=O)C(C)(C)Oc1ccc(C(=O)c2ccc(Cl)cc2)cc1	inactive
c1ccc2c(c1)c1cccc3ccc4cccc2c4c31	inactive
O=Cc1ccccc1O	inactive
C[C@]12CC[C@H]3[C@@H](CCC4=CC(=O)CC[C@@]43C)[C@@H]1CC[C@@H]2C(=O)CO	inactive
O=CCCCC=O	inactive
COC(C)COC(C)COC(C)CO (stereo not drawn)	inactive
CC(C)Oc1ccc2c(=O)c(-c3ccccc3)coc2c1	inactive
C=C(C)C(=O)OCCOC(=O)C(=C)C	inactive
Clc1nc(Cl)c(Cl)c(Cl)c1Cl	inactive
O=C(/C=C/C=C/c1ccc2c(c1)OCO2)N1CCCCC1	inactive
CN1C(C(=O)Nc2ccccn2)=C(O)c2ccccc2S1(=O)=O	inactive
CC(C)CC(C)(O)C#CC(C)(O)CC(C)C (stereo not drawn)	inactive
O=c1oc(=O)c2cc3c(=O)oc(=O)c3cc12	inactive

Target: Vitamin D3 receptor (Homo sapiens) (UniProt P11473)
Test: qHTS assay to identify small molecule antagonists of the vitamin D receptor (VDR) signaling pathway (AID 743223; active = well fitted inhibition curve with a large enough effect in the signal ratio in the repeat runs, not every such curve was filed as active; the % refers to the signal ratio)
Settings: VDR-UAS-bla HEK293T, beta-lactamase FRET ratio, 16 h; series mostly up to 61 µM
Outline: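 VDR-bla cells were treated with compound plus 3 nM final 1alpha,25-dihydroxyvitamin D3 for 16 h at 37C. Beta-lactamase reporter read by B/G FRET substrate fluorescence after 2 h at room temperature. qHTS format.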

Structure (SMILES)	outcome
CCCCOCCOCCOCCO	inactive
O=P(O)(O)O	inactive
Cc1ccc(C)c(O)c1C	inactive
Cc1cccc(C(=O)O)c1	inactive
Nc1ncnc2nc[nH]c12	inactive
Cc1c(C(N)=O)cc([N+](=O)[O-])cc1[N+](=O)[O-]	inactive
CC(C)OC=O	inactive
CC(C)OC(=O)C(C)(C)Oc1ccc(C(=O)c2ccc(Cl)cc2)cc1	inactive
C=C(C)C(=O)OCCOC(=O)C(=C)C	inactive
Clc1nc(Cl)c(Cl)c(Cl)c1Cl	inactive
CN1C(C(=O)Nc2ccccn2)=C(O)c2ccccc2S1(=O)=O	inactive
Cc1ccc(C(=O)c2cc(O)c(O)c([N+](=O)[O-])c2)cc1	inactive
O=c1oc(=O)c2cc3c(=O)oc(=O)c3cc12	inactive

System: not listed separately
Test: qHTS assay to identify small molecule agonists of the vitamin D receptor (VDR) signaling pathway - cell viability counter screen (AID 743224); note: nearly all actives have a fitted effect of over 50% in size; note: potency is the fitted concentration of half-maximal effect
Settings: VDR-bla HEK293T viability, CellTiter-Glo luminescence, 16 h; series mostly up to 62.6 µM
Outline: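 VDR-bla cells were preincubated 4 h at 37C/5% CO2, then exposed to compounds for 16 h. After the 2 h room-temperature bla FRET read, CellTiter-Glo was added to the same wells and luminescence read after 30 min.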

Structure (SMILES)	Potency
OC(CCl)CCl	inactive
CN(C)CCC=C1c2ccccc2CCc2ccccc21	49 µM (active) and 21.9 µM (active)
NC=O	inactive
CCCCOCCOCCOCCO	inactive
CCOCCOCCO	inactive
CCC(C)(O)CCCC(C)C (stereo not drawn)	inactive
O=P(O)(O)O	inactive
Cc1ccc(C)c(O)c1C	inactive
Cc1[nH]c(=O)c(C#N)cc1-c1ccncc1	inactive
CNCCCC12CCC(c3ccccc31)c1ccccc12	21.9 µM (active) and inactive
Nc1ncn([C@@H]2O[C@H](CO)[C@@H](O)[C@H]2O)c(=O)n1	inactive
OC1CCCCCCCCCCC1	inactive
c1ccncc1	inactive
Nc1ncnc2nc[nH]c12	inactive
CC(C(=O)O)c1cccc(C(=O)c2ccccc2)c1 (stereo not drawn)	inactive
Cc1c(C(N)=O)cc([N+](=O)[O-])cc1[N+](=O)[O-]	inactive
O=Cc1ccccc1O	inactive
C[C@]12CC[C@H]3[C@@H](CCC4=CC(=O)CC[C@@]43C)[C@@H]1CC[C@@H]2C(=O)CO	inactive
COC(C)COC(C)COC(C)CO (stereo not drawn)	inactive
COC(=O)C1=C(C)NC(C)=C(C(=O)OCCN(C)Cc2ccccc2)C1c1cccc([N+](=O)[O-])c1 (stereo not drawn)	54.6 µM (active)
CC(C)Oc1ccc2c(=O)c(-c3ccccc3)coc2c1	inactive
Clc1nc(Cl)c(Cl)c(Cl)c1Cl	inactive
O=C(/C=C/C=C/c1ccc2c(c1)OCO2)N1CCCCC1	inactive
C[C@]12CCC(=O)C=C1CC[C@@H]1[C@@H]2C(=O)C[C@@]2(C)[C@H]1CC[C@]2(O)C(=O)CO	24.5 µM (active) and inactive
O=c1oc(=O)c2cc3c(=O)oc(=O)c3cc12	inactive

System: not listed separately
Test: qHTS assay to identify small molecule antagonists of the vitamin D receptor (VDR) signaling pathway - cell viability counter screen (AID 743225); note: nearly all actives have a fitted effect of over 50% in size; note: potency is the fitted concentration of half-maximal effect
Settings: VDR-bla HEK293T viability, CellTiter-Glo luminescence, 16 h; series mostly up to 61 µM
Outline: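 VDR-UAS-bla HEK 293T cells were plated and incubated 4 h at 37C, then dosed with compound plus 3 nM (final) 1-alpha,25-dihydroxyvitamin D3 for 16 h. After the 2 h beta-lactamase read, viability in the same wells was read as CellTiter-Glo luminescence after 30 min at room temperature.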

Structure (SMILES)	Potency
OC(CCl)CCl	inactive
c1cc(N(CC2CO2)CC2CO2)ccc1OCC1CO1 (stereo not drawn)	inactive
CN(C)CCC=C1c2ccccc2CCc2ccccc21	21.9 µM (active) and 49 µM (active) and inactive
NC=O	inactive
O=CCc1ccccc1	inactive
CCCCOCCOCCOCCO	inactive
CCOCCOCCO	inactive
CCC(C)(O)CCCC(C)C (stereo not drawn)	inactive
O=P(O)(O)O	inactive and 5.49 µM (active)
CCCCNS(=O)(=O)c1ccccc1	inactive
Cc1ccc(C)c(O)c1C	inactive
Cc1[nH]c(=O)c(C#N)cc1-c1ccncc1	inactive
CNCCCC12CCC(c3ccccc31)c1ccccc12	15.5 µM (active)
Cc1cccc(C(=O)O)c1	inactive
Nc1ncn([C@@H]2O[C@H](CO)[C@@H](O)[C@H]2O)c(=O)n1	inactive
OC1CCCCCCCCCCC1	inactive
c1ccncc1	inactive
Nc1ncnc2nc[nH]c12	inactive
CC(C(=O)O)c1cccc(C(=O)c2ccccc2)c1 (stereo not drawn)	inactive

Structure (SMILES)	Potency
Cc1c(C(N)=O)cc([N+](=O)[O-])cc1[N+](=O)[O-]	inactive
CC(C)OC=O	inactive
O=[N+]([O-])c1ccc2c(c1)Cc1ccccc1-2	inactive
Cc1c(OCC(F)(F)F)ccnc1CS(=O)c1nc2ccccc2[nH]1 (stereo not drawn)	inactive
CC(C)OC(=O)C(C)(C)Oc1ccc(C(=O)c2ccc(Cl)cc2)cc1	inactive
c1ccc2c(c1)c1cccc3ccc4cccc2c4c31	inactive
O=Cc1ccccc1O	inactive
C[C@]12CC[C@H]3[C@@H](CCC4=CC(=O)CC[C@@]43C)[C@@H]1CC[C@@H]2C(=O)CO	inactive
O=CCCCC=O	inactive
COC(C)COC(C)COC(C)CO (stereo not drawn)	inactive
CC(C)Oc1ccc2c(=O)c(-c3ccccc3)coc2c1	inactive
C=C(C)C(=O)OCCOC(=O)C(=C)C	inactive
Clc1nc(Cl)c(Cl)c(Cl)c1Cl	inactive
O=C(/C=C/C=C/c1ccc2c(c1)OCO2)N1CCCCC1	inactive
C[C@]12CCC(=O)C=C1CC[C@@H]1[C@@H]2C(=O)C[C@@]2(C)[C@H]1CC[C@]2(O)C(=O)CO	inactive
CN1C(C(=O)Nc2ccccn2)=C(O)c2ccccc2S1(=O)=O	inactive
Cc1ccc(C(=O)c2cc(O)c(O)c([N+](=O)[O-])c2)cc1	inactive
CC(C)CC(C)(O)C#CC(C)(O)CC(C)C (stereo not drawn)	inactive
O=c1oc(=O)c2cc3c(=O)oc(=O)c3cc12	inactive
